In all, about 5,500 compounds went through this assay and about 2,000 (36%) were called active. About 18% were inconclusive and are not listed. No stated cut-off is given here; in the data, active means normalized growth mostly below about 0.91 (no sharp cut-off); inconclusive means no clear call, values can overlap the other calls; inactive means mostly above about 0.92. Some of the results follow.
Assay: chemical genetic growth profiling, strain panel (AID 1159580);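 further: tested at 20 µM; growth read once vehicle control cultures reached saturation at 30 °C; 1 = growth at the plate median or of vehicle wells; lower values mean less growth of the strain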
Settings: growth OD

Measured: normalized growth

C#C[C@]1(O)CCC2C3CCC4=CC(=O)CC[C@@H]4C3CC[C@@]21CC (stereo not given in full)
active: S. cerevisiae deletion strains, locus YLR262C, strain YPT6 (second series), hits give low values 0.829
inactive: S. cerevisiae deletion strains, locus YJR066W, strain TOR1, hits give low values 0.91 | S. cerevisiae deletion strains, locus YKL009W, strain mrt4, hits give low values 0.96 | S. cerevisiae deletion strains, locus YKL068W, hits give low values 0.999 | S. cerevisiae deletion strains, locus YKL085W, strain MDH1 (second series), hits give low values 0.988 | S. cerevisiae deletion strains, locus YKL085W, strain MDH1, hits give low values 0.988 | S. cerevisiae deletion strains, locus YKL160W, strain elf1, hits give low values 0.988 | S. cerevisiae deletion strains, locus YKL190W, strain CNB1, hits give low values 1.01 | S. cerevisiae deletion strains, locus YKR001C, strain vps1, hits give low values 1 | S. cerevisiae deletion strains, locus YKR026C, strain gcn3, hits give low values 1 | S. cerevisiae deletion strains, locus YKR091W, strain srl3, hits give low values 0.993 | S. cerevisiae deletion strains, locus YLL001W, strain dnm1, hits give low values 0.987 | S. cerevisiae deletion strains, locus YLL026W, hits give low values 1 | S. cerevisiae deletion strains, locus YLL041C, strain sdh2, hits give low values 0.99 | S. cerevisiae deletion strains, locus YLR027C, strain aat2, hits give low values 0.989 | S. cerevisiae deletion strains, locus YLR039C, strain RIC1, hits give low values 0.949 | S. cerevisiae deletion strains, locus YLR058C, strain SHM2, hits give low values 0.998 | S. cerevisiae deletion strains, locus YLR102C, strain apc9, hits give low values 0.992 | S. cerevisiae deletion strains, locus YLR113W, strain HOG1, hits give low values 0.946 | S. cerevisiae deletion strains, locus YLR221C, strain rsa3, hits give low values 0.997 | S. cerevisiae deletion strains, locus YLR258W, strain gsy2, hits give low values 1 | S. cerevisiae deletion strains, locus YLR262C, strain YPT6, hits give low values 0.903 | S. cerevisiae deletion strains, locus YLR268W, strain sec22, hits give low values 0.958 | S. cerevisiae deletion strains, locus YLR320W, strain mms22, hits give low values 0.96 | S. cerevisiae deletion strains, locus YLR330W, strain CHS5, hits give low values 0.991 | S. cerevisiae deletion strains, locus YLR342W, strain FKS1 (second series), hits give low values 0.983 | S. cerevisiae deletion strains, locus YLR342W, strain FKS1, hits give low values 0.985 | S. cerevisiae deletion strains, locus YLR357W, strain rsc2, hits give low values 1.06 | S. cerevisiae deletion strains, locus YLR370C, strain arc18, hits give low values 0.984 | S. cerevisiae deletion strains, locus YLR371W, strain rom2, hits give low values 0.992 | S. cerevisiae deletion strains, locus YLR384C, strain iki3, hits give low values 0.992 | S. cerevisiae deletion strains, locus YLR418C, strain cdc73, hits give low values 1.03 | S. cerevisiae deletion strains, locus YML016C, strain PPZ1, hits give low values 0.989 | S. cerevisiae deletion strains, locus YML032C, strain rad52, hits give low values 0.977 | S. cerevisiae deletion strains, locus YML120C, strain ndi1, hits give low values 1.01 | S. cerevisiae deletion strains, locus YML124C, strain tub3, hits give low values 0.988 | S. cerevisiae deletion strains, locus YMR058W, strain fet3, hits give low values 0.987 | S. cerevisiae deletion strains, locus YMR078C, strain ctf18, hits give low values 0.989 | S. cerevisiae deletion strains, locus YMR125W, strain sto1, hits give low values 1 | S. cerevisiae deletion strains, locus YMR129W, hits give low values 0.983 | S. cerevisiae deletion strains, locus YMR205C, strain PFK2, hits give low values 0.989 | S. cerevisiae deletion strains, locus YMR223W, strain ubp8, hits give low values 0.987 | S. cerevisiae deletion strains, locus YMR231W, strain pep5, hits give low values 0.999 | S. cerevisiae deletion strains, locus YMR307W, strain GAS1, hits give low values 1.12 | S. cerevisiae deletion strains, locus YNL067W, strain RPL9B, hits give low values 1.01 | S. cerevisiae deletion strains, locus YNL071W, strain lat1, hits give low values 0.992 | S. cerevisiae deletion strains, locus YNL128W, strain TEP1, hits give low values 0.988 | S. cerevisiae deletion strains, locus YNL153C, strain GIM3, hits give low values 1.01 | S. cerevisiae deletion strains, locus YNL183C, strain NPR1, hits give low values 0.922 | S. cerevisiae deletion strains, locus YNL209W, strain ssb2, hits give low values 0.993 | S. cerevisiae deletion strains, locus YNL233W, strain BNI4, hits give low values 0.992 | S. cerevisiae deletion strains, locus YNL248C, strain rpa49, hits give low values 1 | S. cerevisiae deletion strains, locus YNL250W, strain rad50, hits give low values 0.988 | S. cerevisiae deletion strains, locus YNL271C, strain bni1, hits give low values 0.982 | S. cerevisiae deletion strains, locus YNL298W, strain CLA4, hits give low values 0.961 | S. cerevisiae deletion strains, locus YNL307C, strain MCK1, hits give low values 0.98 | S. cerevisiae deletion strains, locus YNL322C, strain KRE1 (second series), hits give low values 1 | S. cerevisiae deletion strains, locus YNR049C, strain mso1, hits give low values 1 | S. cerevisiae deletion strains, locus YNR052C, strain pop2, hits give low values 0.964 | S. cerevisiae deletion strains, locus YOL006C, strain TOP1, hits give low values 1.03 | S. cerevisiae deletion strains, locus YOL012C, strain htz1 1.51 | S. cerevisiae deletion strains, locus YOL147C, strain pex11, hits give low values 0.994 | S. cerevisiae deletion strains, locus YOR001W, strain rrp6, hits give low values 0.967 | S. cerevisiae deletion strains, locus YOR061W, strain CKA2, hits give low values 0.983 | S. cerevisiae deletion strains, locus YOR069W, strain VPS5, hits give low values 0.991 | S. cerevisiae deletion strains, locus YOR070C, strain gyp1, hits give low values 0.995 | S. cerevisiae deletion strains, locus YOR080W, strain dia2, hits give low values 0.996 | S. cerevisiae deletion strains, locus YOR083W, strain WHI5, hits give low values 0.997 | S. cerevisiae deletion strains, locus YOR106W, strain vam3, hits give low values 0.997 | S. cerevisiae deletion strains, locus YOR136W, strain idh2, hits give low values 0.991 | S. cerevisiae deletion strains, locus YOR144C, strain elg1, hits give low values 0.994 | S. cerevisiae deletion strains, locus YOR184W, strain ser1, hits give low values 0.912 | S. cerevisiae deletion strains, locus YOR231W, strain MKK1, hits give low values 0.983 | S. cerevisiae deletion strains, locus YOR265W, strain rbl2, hits give low values 1 | S. cerevisiae deletion strains, locus YOR270C, strain vph1, hits give low values 0.957 | S. cerevisiae deletion strains, locus YOR290C, strain snf2, hits give low values 0.98 | S. cerevisiae deletion strains, locus YOR316C, strain cot1, hits give low values 0.989 | S. cerevisiae deletion strains, locus YPL051W, strain arl3, hits give low values 0.979 | S. cerevisiae deletion strains, locus YPL055C, strain LGE1, hits give low values 1.04 | S. cerevisiae deletion strains, locus YPL078C, strain atp4, hits give low values 0.996 | S. cerevisiae deletion strains, locus YPL106C, strain sse1, hits give low values 1.06 | S. cerevisiae deletion strains, locus YPL240C, strain hsp82, hits give low values 1 | S. cerevisiae deletion strains, locus YPL241C, strain CIN2, hits give low values 1 | S. cerevisiae deletion strains, locus YPL256C, strain CLN2, hits give low values 0.963 | S. cerevisiae deletion strains, locus YPR119W, strain clb2, hits give low values 1 | S. cerevisiae deletion strains, locus YPR141C, strain kar3, hits give low values 0.983 | S. cerevisiae deletion strains, locus YPR163C, strain tif3, hits give low values 0.99 | S. cerevisiae deletion strains, locus YPR167C, strain met16, hits give low values 0.988 | S. cerevisiae deletion strains, strain wtn01, hits give low values 0.973 | S. cerevisiae strains, strain wild type, hits give low values 1.02

From PubChem BioAssay AID1159580 (chemical genetic matrix, 2015)
